PubChem BioAssay (NCI)
“And” between values parts separate entries of the source, which are not always exact repeats. Identical values can stand only once. About 83,000 compounds went through this panel and 20% of them were active in at least one assay; those are over-represented in the sample as a whole.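 48-hour exposure, single concentration, 96-well plates; percent growth endpoint where 0 means no net growth. Active: below 10.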 A structure can be active in one record and inactive in another. The source made the active and inactive calls.

What was measured:
Assay in all cases: NCI-60 one-dose screen, 48 h (100 = growth as untreated, 0 = no growth, -100 = all killed)
Conditions in all cases: 10 µM unless noted
MOLT-4 leukemia = tested on: MOLT-4 leukemia
SR leukemia = tested on: SR leukemia
RPMI-8226 leukemia = tested on: RPMI-8226 leukemia
OVCAR-8 ovarian = tested on: OVCAR-8 ovarian
OVCAR-5 ovarian = tested on: OVCAR-5 ovarian
SK-OV-3 ovarian = tested on: SK-OV-3 ovarian
IGROV1 ovarian = tested on: IGROV1 ovarian
OVCAR-3 ovarian = tested on: OVCAR-3 ovarian
NCI/ADR-RES ovarian = tested on: NCI/ADR-RES ovarian
T-47D breast = tested on: T-47D breast
BT-549 breast = tested on: BT-549 breast
MDA-MB-435 melanoma = tested on: MDA-MB-435 melanoma
SW-620 colon = tested on: SW-620 colon
MCF7 breast = tested on: MCF7 breast
HCT-116 colon = tested on: HCT-116 colon
HCC-2998 colon = tested on: HCC-2998 colon
KM12 colon = tested on: KM12 colon
OVCAR-4 ovarian = tested on: OVCAR-4 ovarian
HS 578T breast = tested on: HS 578T breast

Measured: growth

Nc1ccc(S(=O)(=O)F)cc1
inactive: MOLT-4 leukemia 93.3% | SR leukemia 84.7% | RPMI-8226 leukemia 98.9% | OVCAR-8 ovarian 107% | OVCAR-5 ovarian 102% | SK-OV-3 ovarian 105% | IGROV1 ovarian 105% | OVCAR-3 ovarian 111% | NCI/ADR-RES ovarian 107% | T-47D breast 96.4% | BT-549 breast 104% | MDA-MB-435 melanoma 102% | SW-620 colon 105% | MCF7 breast 106% | HCT-116 colon 100% | HCC-2998 colon 103% | KM12 colon 100%

CC1=C([Te]c2ccccc2)C(=O)c2ccccc2C1=O
active: OVCAR-8 ovarian -15.9% | OVCAR-5 ovarian -72.3% | OVCAR-4 ovarian -72.4% | SK-OV-3 ovarian -37.8% | IGROV1 ovarian -21.5% | OVCAR-3 ovarian -77.5% | HS 578T breast -22.4% | NCI/ADR-RES ovarian -23.1% | T-47D breast -51.9% | BT-549 breast -30.7% | MDA-MB-435 melanoma -3.36% | MCF7 breast -77.3% | HCT-116 colon -40.5% | HCC-2998 colon -66.4% | KM12 colon -60.7%
inactive: MOLT-4 leukemia 31.4% | SR leukemia 21.4%

CCCCCCCCCCCCCCCCCCn1cc[n+](C)c1
16.8% (inactive) and 9.25% (active): MOLT-4 leukemia
active: OVCAR-8 ovarian -20.2% and -37.4% | OVCAR-5 ovarian -61.5% and -59.7% | OVCAR-4 ovarian -19.3% and -13.3% | SK-OV-3 ovarian 4.83% and -9.16% | IGROV1 ovarian -43.9% and -43.1% | OVCAR-3 ovarian -48.7% and -56.3% | HS 578T breast -26.1% and -37% | BT-549 breast -55.6% and -55% | MDA-MB-435 melanoma -56.4% and -70.8% | SW-620 colon -45.2% and -38.1% | MCF7 breast -33.8% and 6.12% | HCT-116 colon -18.2% and -51.5% | HCC-2998 colon -80.7% and -80.9% | KM12 colon -47.8% and -61.9%
4.33% (active) and 19% (inactive): SR leukemia
20.9% (inactive) and -7.98% (active): NCI/ADR-RES ovarian
inactive: T-47D breast 35.9% and 17%

ClC1OC(Cl)(Cl)C(Cl)(Cl)OC1(Cl)Cl (stereo not given)
inactive: MOLT-4 leukemia 97.1% | SR leukemia 95% | OVCAR-8 ovarian 101% | OVCAR-5 ovarian 93.4% | SK-OV-3 ovarian 111% | IGROV1 ovarian 104% | OVCAR-3 ovarian 110% | HS 578T breast 135% | NCI/ADR-RES ovarian 102% | T-47D breast 91.4% | BT-549 breast 84.4% | MDA-MB-435 melanoma 101% | MCF7 breast 76.9% | HCT-116 colon 89.4% | HCC-2998 colon 112% | KM12 colon 104%

C[C@]12CCc3sc(Nc4ccc(OC(F)(F)F)cc4)nc3C1=CC[C@@H]1[C@@H]2CC[C@]2(C)C(=O)CC[C@@H]12
inactive: SR leukemia 16.9% | OVCAR-8 ovarian 66.5% | OVCAR-5 ovarian 91.9% | OVCAR-4 ovarian 64% | SK-OV-3 ovarian 69.9% | IGROV1 ovarian 93.6% | OVCAR-3 ovarian 37.4% | HS 578T breast 38.5% | NCI/ADR-RES ovarian 81.6% | T-47D breast 41.8% | BT-549 breast 53.5% | MDA-MB-435 melanoma 77.6% | SW-620 colon 43.3% | MCF7 breast 17.1% | HCC-2998 colon 96.5% | KM12 colon 53.5%
active: MOLT-4 leukemia 4.15%

COC1C(O)CC(OC2CC(Oc3cc4cc5c(c(O)c4c(O)c3C)C(=O)[C@@H](OC3CC(OC4CC(OC6CC(C)(O)C(OC(C)=O)C(C)O6)C(O)C(C)O4)C(O)C(C)O3)[C@H]([C@H](OC)C(=O)[C@@H](O)[C@@H](C)O)C5)OC(C)C2OC(C)=O)OC1C (stereo not given in full)
inactive: SK-OV-3 ovarian 12.2%
active: MOLT-4 leukemia 1.77% | SR leukemia 1.63% | RPMI-8226 leukemia -30.8% | OVCAR-5 ovarian -67% | OVCAR-4 ovarian 4.26% | IGROV1 ovarian -23.8% | OVCAR-3 ovarian -9.73% | NCI/ADR-RES ovarian -33.9% | T-47D breast -7.93% | BT-549 breast -68.3% | MDA-MB-435 melanoma -100% | SW-620 colon -16.1% | MCF7 breast -18.4% | HCT-116 colon 0.84% | KM12 colon -34.6%

O=NN(c1ccccc1)c1ccccc1
inactive: MOLT-4 leukemia 114% | SR leukemia 99.5% | OVCAR-8 ovarian 102% | OVCAR-5 ovarian 107% | OVCAR-4 ovarian 110% | SK-OV-3 ovarian 105% | OVCAR-3 ovarian 102% | HS 578T breast 107% | NCI/ADR-RES ovarian 100% | T-47D breast 107% | BT-549 breast 122% | MDA-MB-435 melanoma 105% | SW-620 colon 102% | MCF7 breast 99.8% | HCT-116 colon 95.4% | HCC-2998 colon 101% | KM12 colon 102%

C[C@]12CC[C@H]3[C@@H](CC=C4c5nc(N)sc5CC[C@@]43C)[C@@H]1CC[C@@H]2O
inactive: MOLT-4 leukemia 103% | SR leukemia 91.6% | OVCAR-8 ovarian 99.5% | OVCAR-5 ovarian 107% | OVCAR-4 ovarian 95.7% | SK-OV-3 ovarian 103% | IGROV1 ovarian 114% | OVCAR-3 ovarian 99.6% | HS 578T breast 105% | NCI/ADR-RES ovarian 102% | T-47D breast 92.2% | BT-549 breast 99.5% | MDA-MB-435 melanoma 92.9% | SW-620 colon 90.1% | MCF7 breast 104% | HCT-116 colon 92.1% | HCC-2998 colon 98.4% | KM12 colon 102%

C[C@]12CC[C@H]3[C@@H](CC=C4c5nc(-c6ccc(Br)cc6)sc5CC[C@@]43C)[C@@H]1CC[C@@H]2O
inactive: MOLT-4 leukemia 89.2% | SR leukemia 98.2% | OVCAR-8 ovarian 106% | OVCAR-5 ovarian 90% | OVCAR-4 ovarian 95.1% | SK-OV-3 ovarian 95.1% | IGROV1 ovarian 99.1% | OVCAR-3 ovarian 103% | HS 578T breast 74% | NCI/ADR-RES ovarian 99.5% | T-47D breast 92.6% | BT-549 breast 82.8% | MDA-MB-435 melanoma 96.1% | SW-620 colon 108% | MCF7 breast 87.2% | HCT-116 colon 84.9% | HCC-2998 colon 110% | KM12 colon 102%

CC1=C2[C@H]3OC(=O)[C@@H](C)[C@@H]3CC[C@@]2(C)C=CC1=O
inactive: MOLT-4 leukemia 104% | SR leukemia 114% | RPMI-8226 leukemia 91% | OVCAR-8 ovarian 116% | OVCAR-4 ovarian 110% | SK-OV-3 ovarian 122% | HS 578T breast 108% | NCI/ADR-RES ovarian 13.8% | T-47D breast 109% | MDA-MB-435 melanoma 115% | SW-620 colon 108% | MCF7 breast 103% | HCT-116 colon 118% | KM12 colon 105%

Cc1c2ccncc2c(C)c2c1[nH]c1ccccc12
active: MOLT-4 leukemia -24.4% | SR leukemia -12.8% | OVCAR-8 ovarian -14.2% | OVCAR-5 ovarian -90.8% | OVCAR-4 ovarian -29.7% | SK-OV-3 ovarian -4.52% | IGROV1 ovarian -66.2% | OVCAR-3 ovarian -86% | HS 578T breast -47.3% | NCI/ADR-RES ovarian -46.9% | T-47D breast -56.1% | MDA-MB-435 melanoma -89.6% | SW-620 colon -64.1% | MCF7 breast -15.9% | HCT-116 colon -57% | HCC-2998 colon -96.8% | KM12 colon -69.3%

COc1cc2c(cc1OC)-c1c3c(cc4c1[C@@H](C2)N(C)CC4)OCO3
inactive: MOLT-4 leukemia 11.9% | SR leukemia 17.2% | RPMI-8226 leukemia 23.9% | OVCAR-5 ovarian 42.5% | OVCAR-4 ovarian 44.2% | SK-OV-3 ovarian 66.5% | HS 578T breast 80.4% | NCI/ADR-RES ovarian 43.5% | T-47D breast 57.4% | BT-549 breast 55.8% | MDA-MB-435 melanoma 51.8% | SW-620 colon 35.1% | MCF7 breast 22.9% | HCT-116 colon 16.1% | KM12 colon 41.4%
active: HCC-2998 colon -3.7%

CCC(Br)(CC)C(=O)NC(N)=O
inactive: MOLT-4 leukemia 99.2% | SR leukemia 105% | RPMI-8226 leukemia 109% | OVCAR-8 ovarian 113% | SK-OV-3 ovarian 114% | IGROV1 ovarian 110% | OVCAR-3 ovarian 111% | HS 578T breast 106% | NCI/ADR-RES ovarian 116% | T-47D breast 101% | BT-549 breast 108% | MDA-MB-435 melanoma 102% | SW-620 colon 110% | MCF7 breast 94.6% | HCC-2998 colon 105% | KM12 colon 104%

COc1c(O)cc2c(c1OC)-c1ccc(SC)c(=O)cc1C(NC(C)=O)CC2 (stereo not given)
inactive: OVCAR-5 ovarian 41.9% | OVCAR-4 ovarian 16.8% | SK-OV-3 ovarian 35.2% | HS 578T breast 16% | T-47D breast 81.9% | SW-620 colon 22.9% | MCF7 breast 13.3%
active: MOLT-4 leukemia 9.41% | SR leukemia 5.8% | RPMI-8226 leukemia 0.467% | IGROV1 ovarian -44.2% | OVCAR-3 ovarian -34.3% | NCI/ADR-RES ovarian -1.28% | BT-549 breast -9.83% | MDA-MB-435 melanoma -47.2% | HCT-116 colon 4.98% | HCC-2998 colon -21.5% | KM12 colon -41.1%

O=NN1CCCCC1
inactive: MOLT-4 leukemia 115% | SR leukemia 106% | OVCAR-8 ovarian 111% | OVCAR-5 ovarian 104% | OVCAR-4 ovarian 110% | SK-OV-3 ovarian 107% | IGROV1 ovarian 116% | OVCAR-3 ovarian 112% | HS 578T breast 97.3% | NCI/ADR-RES ovarian 110% | T-47D breast 102% | BT-549 breast 104% | MDA-MB-435 melanoma 118% | SW-620 colon 107% | MCF7 breast 90.8% | HCT-116 colon 108% | KM12 colon 104%

Oc1ccc(O)c(Cl)c1
inactive: MOLT-4 leukemia 65.6% and 105% | SR leukemia 70.4% and 94.5% | OVCAR-8 ovarian 90.4% and 102% | OVCAR-5 ovarian 112% and 113% | OVCAR-4 ovarian 107% and 104% | SK-OV-3 ovarian 108% and 105% | IGROV1 ovarian 107% and 108% | OVCAR-3 ovarian 79.6% and 97.8% | HS 578T breast 93.5% and 97.7% | NCI/ADR-RES ovarian 102% and 97.3% | T-47D breast 89.1% | BT-549 breast 66.3% and 96.1% | MDA-MB-435 melanoma 102% and 109% | SW-620 colon 112% and 115% | MCF7 breast 86% and 96.7% | HCT-116 colon 102% and 109% | HCC-2998 colon 110% and 88.1% | KM12 colon 100% and 102%
